Screening data deposited in PubChem by several laboratories.
The list is not random: actives were taken first. Their share in the collection is about 3.5%.
eIF4E 4G PPI – eIF4E–eIF4G protein interaction inhibitors, primary screen, biochemical, uHTS, TR-FRET, eIF4GI fragment. 220,000 tested, 0.37% active. inhibition, % at 21.7 µM. TR-FRET eIF4E-eIF4GI(517-606) binding, 2 h. AID 782, 2007;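 active = inhibition above about 30%, limit read from the data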;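 note: 0% = full FRET control wells and 100% = background wells lacking eIF4GI fragment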
Hck-Nef inh – inhibitors of Nef-activated human Hck kinase, primary screen, biochemical, Z-Lyte FRET, 384-well, Hck-YEEI. Tyrosine-protein kinase HCK (Homo sapiens), P08631. AID 463187, 2010. 220,000 tested, 0.68% active. Recombinant Hck-YEEI plus Nef, Z-Lyte FRET kinase assay. inhibition, % at 20 µM;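 active = Hck-Nef kinase inhibition above about 50%, limit read from the data; inactive = inhibition below that limit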;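 note: 0% = DMSO with Hck plus Nef and 100% = Hck alone without Nef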
Mcl1-Noxa inh – Mcl-1/Noxa binding inhibitors, primary screen, biochemical, TR-FRET, 1536-well; AID 1022, 2008; 220,000 tested, 1.5% active; Induced myeloid leukemia cell differentiation protein Mcl-1 (Homo sapiens), Q07820; TR-FRET Mcl-1/Noxa peptide binding, 2 h; inhibition, % at 21.7 µM;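 active = compounds that cut the protein-peptide binding signal by more than 50% relative to plate controls in a single-dose test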;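 note: His-tagged Mcl-1 with rhodamine Noxa BH3 peptide and terbium anti-His antibody; 0% = Mcl-1 plus Noxa peptide wells and 100% = peptide-only wells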
Target sequence (Q07820 whole entry, looked up): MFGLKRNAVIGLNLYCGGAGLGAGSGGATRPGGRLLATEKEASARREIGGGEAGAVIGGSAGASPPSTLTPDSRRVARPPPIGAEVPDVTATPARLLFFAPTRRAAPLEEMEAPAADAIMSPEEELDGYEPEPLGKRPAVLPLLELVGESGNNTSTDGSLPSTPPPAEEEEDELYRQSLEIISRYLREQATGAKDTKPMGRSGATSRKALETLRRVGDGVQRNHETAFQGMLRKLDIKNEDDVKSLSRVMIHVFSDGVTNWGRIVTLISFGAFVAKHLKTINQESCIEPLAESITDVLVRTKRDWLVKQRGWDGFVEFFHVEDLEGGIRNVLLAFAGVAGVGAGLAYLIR
14-3-3 Bad PPI – inhibitors of 14-3-3 zeta/Bad binding, primary screen, biochemical, TR-FRET, bovine 14-3-3 zeta | 220,000 tested, 0.71% active | inhibition, % at 21.7 µM | TR-FRET 14-3-3zeta/Dy647-pBad peptide displacement, 1 h | AID 781, 2007;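 active = inhibition above about 70%, limit read from the data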;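 note: 0% = full 14-3-3 plus peptide FRET controls and 100% = background without 14-3-3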
Target sequence (P63103 whole entry, looked up): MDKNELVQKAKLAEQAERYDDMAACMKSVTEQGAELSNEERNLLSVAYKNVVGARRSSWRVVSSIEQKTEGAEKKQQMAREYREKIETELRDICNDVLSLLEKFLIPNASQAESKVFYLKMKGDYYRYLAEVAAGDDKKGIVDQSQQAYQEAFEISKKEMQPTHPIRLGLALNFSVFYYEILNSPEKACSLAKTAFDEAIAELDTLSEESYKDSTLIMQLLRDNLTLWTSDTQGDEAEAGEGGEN
Mcl1-Bid inh – Mcl-1/Bid binding inhibitors, primary screen, biochemical, TR-FRET, 1536-well. Induced myeloid leukemia cell differentiation protein Mcl-1 (Homo sapiens), Q07820. TR-FRET Mcl-1/Bid-Dy647 peptide binding. inhibition, % at 21.7 µM. 220,000 tested, 0.97% active;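 active = compounds that cut the binding signal by more than half at the single screening dose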;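 note: His-tagged Mcl-1 with europium anti-His antibody binding Bid BH3 peptide; 0% = Mcl-1 plus peptide wells and 100% = peptide-only wells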
Mcl-1 Bim block – inhibitors of Bim peptide binding to Mcl-1, primary screen, biochemical, bead-based flow cytometry, multiplex; Bim peptide-Mcl-1 binding; inhibition, % at 10 µM; 190,000 tested, 0.1% active; AID 1009, 2008; in the data active = inhibition above about 40%;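 note: 0% = no compound tracer wells and 100% = peptide blocker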
Hck Nef conf – retest of Hck:Nef kinase inhibitor hits, confirmation, biochemical, Z-Lyte FRET, 384-well, p-Tyr peptide counterscreen | shares compounds with Hck-Nef inh | Recombinant Hck-YEEI:Nef, Z-Lyte FRET kinase assay | calls only at 10 µM | 1,300 tested, 28% active | AID 463188, 2010;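 active = average inhibition of at least 50%, with Z-scores no higher than 3 in both the phospho-tyrosine peptide and fluorescence counterscreens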
* = called active by the depositor; i = inactive; x = no result given; + = active, no number; [ ] = another dose, or the depositor's remark.

SMILES	eIF4E 4G PPI	Hck-Nef inh	Mcl1-Noxa inh	14-3-3 Bad PPI	Mcl1-Bid inh	Mcl-1 Bim block	Hck Nef conf
CCN(CC)C(=O)c1ccc(/C=C/c2c[nH]c3ccccc23)[n+](C)c1	-2.3	2.3	-97.4	10.6	-86.2	-2.0	x
Cn1cc(C(=O)N/N=C/c2c(O)ccc3ccccc23)ccc1=O	1.3	11.4	57.8*	-32.6	-86.1	-2.0	x
N#Cc1ncn(-c2ccc(Oc3ccccc3)cc2)c1N	-7.2	73.6*	-3.6	-15.4	-27.9	2.0	i
O=C(Nc1ccc(F)c(Cl)c1)NC1CC1	0.0	13.3	2.3	-14.8	-11.4	-3.0	x
COc1cc2c(-c3ccc(O)cc3)nc3c(c(C)nn3-c3ccccc3)c2cc1OC	38.8*	3.3	79.8*	54.1	60.7*	0.0	x
CN(C)CCNC(=O)c1c(CSc2ccccc2)noc1C(=O)NCc1ccccc1	2.6	27.1	-9.3	-0.8	-29.4	x	x
CCCCCCCC[n+]1cccc(C(=O)N(CC)CC)c1	-0.4	-0.6	16.5	7.6	-6.8	-5.0	x
Nc1ccc2c(c1)nc(Cc1ccccc1)n2CCO	2.2	15.0	8.3	-10.0	-48.9	0.0	x
Cc1cc(=O)[nH]c(SCc2cccc3cccnc23)n1	4.7	13.3	9.3	-4.3	-19.6	-1.0	x
CCNc1ccc2noc3c2c1C(=O)c1ccccc1-3	7.1	13.9	-238.9	-13.7	87.5*	2.0	x
CCN(CC)S(=O)(=O)c1ccc(N2CCOCC2)c(NC(=O)CC23CC4CC(CC(Br)(C4)C2)C3)c1	7.3	4.9	-23.6	-7.5	1.4	-4.0	x
Cc1ccc(NC2Sc3ccccc3NC2=O)cc1 (stereo not drawn)	2.4	21.8	55.9*	0.4	-31.6	-5.0	x
CC(=O)c1c(C)nc(C)nc1NC(=O)Cc1ccccc1	-0.8	0.6	-2.2	8.6	-2.0	-2.0	x
CC(=O)c1cc2c(cc1NS(=O)(=O)c1ccc(F)cc1)OCO2	1.4	16.0	42.6	-6.3	-21.0	-2.0	x
O=C(Cn1nnc2ccccc2c1=O)Nc1cccc(S(=O)(=O)N2CCOCC2)c1	-1.8	-24.0	28.4	5.8	-11.7	1.0	x
Oc1c(/C=N/c2ccccn2)sc2ccccc12	7.4	-1.0	76.1*	-8.7	48.6	x	x
Cc1ccc(S(=O)(=O)N2CCN(CC(=O)Nc3ccc(N4CCOCC4)cc3)CC2)cc1C	8.2	1.9	16.1	-1.7	-18.2	-6.0	x
Cc1ccc(C)c(NC(=O)c2cc3ccccn3n2)c1	4.6	11.3	18.9	-2.0	-34.3	2.0	x
Cc1cccc2c1c1ccc3c(c1n2C)C(=O)C=CC3=O	6.7	-6.2	108.5*	10.0	40.1	x	x
c1cncc(-c2nc(N3CCCCCC3)c3ccccc3n2)c1	-3.8	16.2	-1.3	1.0	4.3	-1.0	x
COc1cc(NS(=O)(=O)c2ccc(NC(=S)NC(=O)c3sc4ccccc4c3Cl)cc2)nc(OC)n1	-2.5	62.9*	68.9*	-5.4	66.1*	-4.0	+
Cc1ccccc1N=Nc1c(C)[nH]n(-c2ccccc2)c1=O	59.3*	20.7	1.5	-8.8	-14.1	5.0	x
CCCCOc1ccc(-c2nnc(N)s2)cc1	2.8	78.5*	-5.4	1.1	-0.9	-5.0	+
Cc1cc(C)c(C(=O)Nc2ccccc2)c(CC(C)(C)C(=O)O)c1	0.4	0.3	-1.1	-2.0	-9.5	x	x
Cc1cccc(C2Nc3ccccc3C(=O)N2NC(=O)c2ccc([N+](=O)[O-])cc2)n1 (stereo not drawn)	-0.4	1.6	5.8	73.5*	-0.4	-6.0	x
SMILES	eIF4E 4G PPI	Hck-Nef inh	Mcl1-Noxa inh	14-3-3 Bad PPI	Mcl1-Bid inh	Mcl-1 Bim block	Hck Nef conf
CC(=C\c1ccco1)/C=C1/SC(=S)N(CC(=O)O)C1=O	2.7	6.3	27.7	0.9	-47.1	x	x
CCOC(=O)c1c(C)[nH]c(C(=O)CSc2nnc(CC(C)c3ccccc3)o2)c1C (stereo not drawn)	-10.4	-3.4	-0.2	-11.8	-17.7	3.0	x
O=C1NNC(c2ccccc2)=N/C1=C\c1ccco1	6.8	45.0	65.0*	17.0	30.5	x	x
COc1cc(/C=C/C(=O)OCC(=O)NC(=O)NC(C)C)cc(S(=O)(=O)N2CCc3ccccc32)c1OC	2.8	4.0	2.6	-5.5	-17.0	-2.0	x
O=C(NN1C(=O)/C(=C/C=C/c2ccco2)SC1=S)c1ccncc1	37.0*	90.4*	99.5*	70.8*	26.1	x	i
COc1cc(/C=C2\SC(=O)N(Cc3ccc(Cl)cc3)C2=O)cc([N+](=O)[O-])c1O	60.7*	51.0*	91.7*	96.4*	90.5*	0.0	i
Cc1ccc(-c2[nH]ncc2/C=N/n2c(C)nc3ccccc3c2=O)cc1	-0.8	60.0*	-24.2	21.4	-7.7	x	i
CCS(=O)(=O)N1CCN(c2ccc(C(=O)NC3C4CC5CC(C4)CC3C5)cc2[N+](=O)[O-])CC1 (stereo not drawn)	2.7	0.8	1.4	2.5	55.4*	-1.0	x
COc1ccc2cc3c(N)nn(C(=O)c4ccc(Cl)c([N+](=O)[O-])c4)c3nc2c1	15.9	5.4	16.9	73.8*[fluorescence artefact?]	54.1*	8.0	x
CN(C)c1ccc(NC(=O)c2cccc(C(=O)Nc3ccc(N(C)C)cc3)n2)cc1	15.8	2.4	85.7*	-4.2	-11.8	3.0	x
CC(=O)Nc1ccccc1OCC(=O)NCCC1=CCCCC1	-1.1	14.7	-4.2	-3.6	-14.4	0.0	x
O=C(N=Nc1c(O)n(C2OC(=O)c3ccccc32)c2ccccc12)c1ccco1 (stereo not drawn)	7.0	65.0*	46.5	52.3	45.2	x	i
O=C(NCc1ccc(Cl)cc1)C(=O)N/N=C/c1ccc(Br)cc1	-0.7	22.2	-10.8	2.3	2.3	-3.0	x
C=C(C)CNC(=S)N/N=C1\CCCCc2ccccc21	-0.9	0.2	5.4	-5.1	-21.0	-1.0	x
CCCNC(=O)CN1C(=O)NC(Cc2c[nH]c3ccccc23)C1=O (stereo not drawn)	2.0	21.1	0.4	-17.6	-48.8	0.0	x
CCOC(=O)C1=C(CN2CCN(CCC#N)CC2)NC(=O)NC1c1ccc2c(c1)OCO2 (stereo not drawn)	1.7	18.1	-3.6	-20.4	-16.5	0.0	x
C[C@@H]1C=C(C(=O)O)O[C@H](OCc2ccc(CO)cc2)C1	2.0	0.0	-21.7	-0.8	-6.8	4.0	x
